Test results reported in PubChem BioAssay.
Values joined by “and” are separate entries in the source; they are usually repeats but may differ in a detail not shown here. Equal values may be shown once. Active and inactive are the calls of the source. Unless noted, no stated cut-off is given here; in the data, active means parasite load remaining mostly below about 12% (no sharp cut-off); inactive means mostly above about 10%. Starred links: 1 amine or outer side, 2 acyl side, 3 side chain; linkers in the order of their positions; H or OH if unused. Positions of bridges follow the written chain, without caps; N, C: chain ends. Non-standard residues stand in square brackets, D forms with d. Residues, ends and D or L forms follow the SMILES beside them. Chains are numbered I, II in the order given. Actinocin(9to1) = Cc1c2oc3c(C)ccc(C(=O)[*:1])c3nc-2c(C(=O)[*:2])c(N)c1=O; NMeV = CN[C@H](C(=O)O)C(C)C; Sar = CNCC(=O)O

Experiments:
[1] = system: Hepatitis C virus NS3 helicase; experiment: blockers of NS3h binding to ssDNA – biochemical, fluorescence polarization, LOPAC1280 library, primary screen (AID 687035; in the data active means inhibition above about 37%); conditions: Purified HCV NS3 helicase, Cy5-dT15 ssDNA binding fluorescence polarization; stronger effect = higher value; concentration not given here
[2] = compounds altering Cy5-DNA-NS3h complex signal – biochemical, LOPAC1280, artefact control for HCV NS3 helicase inhibitor project (AID 687037; call rule not given here); conditions: Cy5-DNA-NS3h complex fluorescence interference counterscreen
[3] = Wnt pathway potentiators raising nuclear beta-catenin – imaging, WNT3A-conditioned medium, mouse C2C12, NPC library, primary screen (AID 1117326; in the data active means nuclear beta-catenin stimulation mostly above about 4.2%, no sharp cut-off; inactive means mostly below about 10%); conditions: stronger effect = higher value
[4] = stimulators of insulin release from INS-1E, primary screen, cell-based, 5 mM glucose, NPC library (AID 1117329;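 active means compound raises insulin release from rat beta cells at 5 mM glucose, no numeric limit stated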); conditions: rat INS-1E insulin secretion, at 10 µM, stronger effect = higher value
[5] = growth inhibition of GSK3B-pretreated HCT116 cells – cell-based, CellTiter-Glo, 0.2 to 20 µM (AID 1117336;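 active means compounds lowering colon cancer cell viability after pretreatment blocking the GSK3B kinase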); conditions: HCT116 viability after GSK3B inhibitor, at 20 µM, stronger effect = higher value
[6] = inhibition of endothelial tube formation, primary screen, imaging, VEGF stimulated, CD31 staining, tube area, NPC library (AID 1117340;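 active means compound that reduces growth-factor-driven endothelial tube area in a mixed cell culture, no cutoff stated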); conditions: VEGF-stimulated ADSC/ECFC co-culture, at 10 µM, stronger effect = higher value
[7] = GLP1 release stimulators, primary, NCI-H716, NPC library (AID 1117341;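 active means compound raises GLP1 secretion from the human gut endocrine cells, with no numeric limit stated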); conditions: NCI-H716 cells, at 10 µM, stronger effect = higher value
[8] = HCT116 colon cancer cell growth inhibition, primary screen, CellTiter-Glo luminescence, NPC library (AID 1117342;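 active means compounds that lower survival of HCT116 colon cancer cells in the luminescence readout, no numeric limit stated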); conditions: at 20 µM (top of the series)
[9] = reduced SW480 viability measured with CellTiter-Glo, NPC library, primary (AID 1117343;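 active means compounds that lower viability of the colon cancer cells in the luminescence readout, with no numeric limit stated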); conditions: CellTiter-Glo luminescence; at 20 µM (top of the series)
[10] = NPC library primary testing for decreased DLD-1 cell viability via CellTiter-Glo (AID 1117346;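 active means compounds that lower survival of DLD-1 colon cancer cells in the luminescence readout, no cutoff given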); conditions: DLD-1 viability, CellTiter-Glo luminescence; at 20 µM (top of the series)
[11] = target: 6-phosphogluconate dehydrogenase, decarboxylating (Homo sapiens) (UniProt P52209); experiment: inhibition of human phosphogluconate dehydrogenase – biochemical, recombinant enzyme, NADPH absorbance, primary screen (AID 1159550;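 active means at least 20% inhibition of 6-phosphogluconate dehydrogenase activity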); conditions: recombinant 6PGD, NADPH absorbance 341 nm; at 10 µM; stronger effect = higher value
[12] = P. berghei load reduction in hepatocytes – cell-based, HepG2, luciferase luminescence, HepG2 viability, primary screen (AID 624349);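 further: 100% = mean of DMSO negative control wells on the same plate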; conditions: P. berghei liver stage in HepG2, luciferase luminescence, concentration not given here; parasite load remaining: stronger effect = lower value; viability: measured here: HepG2 viability without parasites
[13] = signal quenchers or enhancers, Cy5 substrate/SSB – biochemical, NIH Clinical Collection, E. coli SSB, artefact control for HCV NS3 helicase inhibitor project (AID 743268; call rule not given here); conditions: Cy5-oligo bound E. coli SSB, fluorescence interference
[14] = system: Hepatitis C virus NS3 helicase; experiment: blockers of NS3h binding to DNA – biochemical, fluorescence polarization, NIH Clinical Collection, primary screen (AID 743270; call rule not given here); conditions: NS3 helicase binding to Cy5-dT15 DNA, stronger effect = higher value, concentration not given here
[15] = target: Single-stranded DNA-binding protein (Escherichia coli (strain K12)) (UniProt P0AGE0); experiment: SSB-ssDNA binding inhibitors – biochemical, fluorescence polarization, NIH Clinical Collection, counter-screen for HCV NS3 helicase inhibitor project (AID 743271; in the data active means inhibition above about 28%); conditions: E. coli SSB-DNA binding, stronger effect = higher value, concentration not given here
[16] = compounds distorting NS3 helicase fluorescence signal – biochemical, NIH Clinical Collection, artefact control for HCV NS3 helicase inhibitor project (AID 743272; call rule not given here;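 further: HCV NS3 helicase with a Cy5 labelled single stranded DNA probe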); conditions: fluorescence interference counterscreen, HCV NS3 helicase assay; stronger effect = lower value
[17] = system: Neuropilin-2 / VEGF-C interaction (human); experiment: small molecules blocking Neuropilin-2/VEGF-C interaction – biochemical, microplate binding format, z-score (AID 743281; call rule not given here); conditions: microplate NRP2/VEGF-C binding assay; stronger effect = lower value

6-phosphogluconate dehydrogenase, decarboxylating (Homo sapiens), sequence (P52209 whole entry, looked up): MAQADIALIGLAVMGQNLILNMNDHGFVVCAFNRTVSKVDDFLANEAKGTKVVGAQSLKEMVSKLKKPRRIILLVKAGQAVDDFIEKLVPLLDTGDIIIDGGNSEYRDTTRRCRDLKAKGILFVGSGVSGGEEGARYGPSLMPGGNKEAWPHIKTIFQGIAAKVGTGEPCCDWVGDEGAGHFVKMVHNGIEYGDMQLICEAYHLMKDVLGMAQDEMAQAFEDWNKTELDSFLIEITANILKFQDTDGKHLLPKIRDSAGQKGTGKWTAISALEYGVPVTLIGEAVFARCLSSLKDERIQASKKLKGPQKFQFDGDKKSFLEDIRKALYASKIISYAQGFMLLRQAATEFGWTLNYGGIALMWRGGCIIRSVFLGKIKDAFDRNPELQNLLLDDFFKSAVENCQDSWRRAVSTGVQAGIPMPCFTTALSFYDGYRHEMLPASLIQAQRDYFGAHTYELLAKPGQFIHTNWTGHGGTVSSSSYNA

| Structure (SMILES) | inhibition [1] | fluorescence ratio (interference) [2] | nuclear beta-catenin stimulation ([3]; at 10 µM) | nuclear beta-catenin stimulation ([3]; stimulation, at 2 µM) [%] | insulin secretion stimulation [4] | viability decrease [5] | tube area decrease [6] | GLP1 secretion stimulation [7] | inhibition of viability [8] | viability decrease (inhibition) [9] | viability decrease (inhibition) [10] | inhibition [11] | parasite load remaining [12] | viability [12] | fluorescence ratio [13] | inhibition [14] | inhibition [15] | fluorescence ratio [16] | z-score [17] |
| --- | --- | --- | --- | --- | --- | --- | --- | --- | --- | --- | --- | --- | --- | --- | --- | --- | --- | --- | --- |
| CCOC(=O)C1=C[C@]2(CC)CCCN3CCc4c(n1c1ccccc41)[C@@H]32 | -2% (inactive) | 1 (inactive) | 0.9% (inactive) | -0.3 | -1.7% (inactive) | 14.4% (inactive) | 41% (active) | 2.8% (inactive) | -3.2% (inactive) | 61.3% (active) | 2.25% (inactive) | 13.5% (inactive) |  |  |  |  |  |  |  |
| Cc1c2oc3c(C)ccc(C(=O)N[C@@H]4C(=O)N[C@H](C(C)C)C(=O)N5CCC[C@H]5C(=O)N(C)CC(=O)N(C)[C@@H](C(C)C)C(=O)O[C@@H]4C)c3nc-2c(C(=O)N[C@@H]2C(=O)N[C@H](C(C)C)C(=O)N3CCC[C@H]3C(=O)N(C)CC(=O)N(C)[C@@H](C(C)C)C(=O)O[C@@H]2C)c(N)c1=O (I: T[dV]P[Sar][NMeV] / II: T[dV]P[Sar][NMeV]; ester I:1-I:C, II:1-II:C; linker I:N-II:N via Actinocin(9to1)) |  |  | 92.5% (active) | 109 | 1% (inactive) | -75.8% (active) | 110% (active) | 1.9% (inactive) | 37.8% (active) | 70.6% (active) | 69.3% (active) | -6.87% (inactive) | -0.02% (inactive) | 31.5% | 0.91 (inactive) | 1.53% (inactive) | 2.76% (inactive) | 0.93 (inactive) | -4.03 (active) |
| CN1CCN(CC(=O)N2c3ccccc3C(=O)Nc3cccnc32)CC1 | -1% (inactive) | 1 (inactive) | 1.7% (inactive) | -0.5 | -1.3% (inactive) | -6.7% (inactive) | 7.8% (inactive) | -0.5% (inactive) | -2.2% (inactive) | -14.1% (inactive) | 5.4% (inactive) | 7.85% (inactive) |  |  |  |  |  |  |  |
| C=CC(N)CCC(=O)O (centres undefined) | 0% (inactive) | 1 (inactive) | 1.7% (inactive) | 0.5 | 1.4% (inactive) | -25.5% (inactive) | -14.9% (inactive) | -0.9% (inactive) | 10.9% (inactive) | -15.3% (inactive) | -6.8% (inactive) | -0.693% (inactive) | 117% (inactive) and 83.3% (inactive) and 20.7% (inactive) | 112% and 77.9% and 99.3% |  |  |  |  |  |
| Cc1cc(C(C)(C)C)cc(C)c1CC1=NCCN1 | 1% (inactive) | 1 (inactive) | 0.1% (inactive) | 1 | 0.2% (inactive) | -61.3% (inactive) | 5.9% (inactive) | 4.3% (inactive) | 18.3% (inactive) | 2.6% (inactive) | 14.6% (inactive) | -1.59% (inactive) |  |  |  |  |  |  |  |
| NCCCCCC(=O)O | 1% (inactive) | 0.9 (inactive) | 2.8% (inactive) | -1 | -1.3% (inactive) | -23% (inactive) | 15.9% (inactive) | 1.1% (inactive) | -10.8% (inactive) | 9.9% (inactive) | -9.4% (inactive) | 11.8% (inactive) | 112% (inactive) and 74.1% (inactive) and 56.9% (inactive) | 104% and 74.3% and 90.5% |  |  |  |  |  |
| C[C@H]1O[C@@H](n2cc(F)c(=O)[nH]c2=O)[C@H](O)[C@@H]1O | -1% (inactive) | 1 (inactive) | 1.3% (inactive) | 0.4 | -1.2% (inactive) | 29.5% (inactive) | 22.2% (inactive) | -2.6% (inactive) | 59.6% (active) | 20.6% (inactive) | 8.35% (inactive) | -6.33% (inactive) | 43.4% (inactive) | 83% |  |  |  |  |  |
| CC(=O)OCC1=C(C(=O)O)N2C(=O)[C@@H](NC(=O)Cc3cccs3)[C@H]2SC1 | 0% (inactive) | 1 (inactive) | 2.4% (inactive) | 4.2 | 3.6% (inactive) | 33.1% (inactive) | -3.9% (inactive) | 2.4% (inactive) | 2.9% (inactive) | -15.1% (inactive) | -1% (inactive) | 4.29% (inactive) | 98.3% (inactive) and 75.9% (inactive) and 62% (inactive) | 104% and 75.3% and 99.8% |  |  |  |  |  |
| CCCCCN(CCCCC)C(=O)C(CCC(=O)O)NC(=O)c1ccc(Cl)c(Cl)c1 (centres undefined) | -5% (inactive) | 0.9 (inactive) | -0.8% (inactive) | -0.1 | 2.8% (inactive) | -12.2% (inactive) | 4.7% (inactive) | 6.6% (inactive) | 4.6% (inactive) | 40.9% (inactive) | 38.9% (inactive) | 2.64% (inactive) | 72.3% (inactive) and 35.5% (inactive) | 92.1% and 74.5% |  |  |  |  |  |
| NC(=O)c1ncn([C@@H]2O[C@H](CO)[C@@H](O)[C@H]2O)n1 | -6% (inactive) | 0.9 (inactive) | 1.7% (inactive) | 2.6 | 0% (inactive) | -32.4% (inactive) | 25.6% (inactive) | 0.7% (inactive) | -15.3% (inactive) | -29.6% (inactive) | 11.6% (inactive) | 16.1% (inactive) | 64.8% (inactive) and 245% (inactive) and 27% (inactive) | 80.3% and 108% and 67% |  |  |  |  |  |
| C[N+](C)(C)CCOC(N)=O | -1% (inactive) | 0.9 (inactive) | -0.5% (inactive) | 2.3 | -0.5% (inactive) | 1.3% (inactive) | -7.7% (inactive) | 2.2% (inactive) | -2.4% (inactive) | -4.8% (inactive) | -12.5% (inactive) | -13.5% (inactive) |  |  |  |  |  |  |  |
